# USP2a inh: qHTS Assay for Inhibitors of Ubiquitin-specific Protease USP2a Using CHOP2 as the Reporter. Ubiquitin carboxyl-terminal hydrolase 2 (Homo sapiens), O75604. USP2 core, Ub-CHOP2 coupled fluorogenic reporter, 485/531. Potency, µM (series often up to 38.3 µM), inactives show at the top dose activity change, negative = inhibition, most hits filed as inhibitors. actives 0.01% (n = 330,000);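 note: potency is the fitted concentration of half-maximal effect; plate controls were DMSO wells for no effect and full inhibition by NEM control for full effect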
#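 Cell-free coupled assay: 10nM USP2 core preincubated 30min RT with compound in Tris-HCl pH 8.0/CaCl2/CHAPS buffer, then 25nM Ub-CHOP2 and 25nM reporter substrate; fluorescence (Ex 485/Em 531) read after 60min RT, normalized to NEM inhibition, concentration-response curves fitted.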
# L3MBTL1 block: qHTS Assay for the Inhibitors of L3MBTL1 | actives 0.66% (n = 230,000) | AlphaScreen L3MBTL1–H3K9me1 peptide binding | AID 485360, 2010 | Potency, µM (titrated, usually from 57.1 µM), for inactives: top-dose activity, negative = inhibition, most hits filed as inhibitors; note: potency is the fitted concentration of half-maximal effect; nearly all actives have a fitted effect of over 60% in size
#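 Read-out is AlphaScreen signal from streptavidin donor and nickel chelate acceptor beads (10 ug/mL final each) bridging L3MBTL1 (50 nM) and biotinylated K9-monomethylated H3(1-15) peptide (75 nM), after 30 min compound exposure at room temperature.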
# CtBP-E1A inh: qHTS Assay for Inhibitors of the CtBP/E1A Interaction | activity change, % (concentration not given with the values) | AID 651724, 2012 | CtBP / adenovirus E1A interaction (AlphaScreen) | AlphaScreen GST-E1A/His-CtBP binding, 1536-well; stronger effect = lower value | actives 0.49% (n = 340,000); in the data active = activity change below about -65%; inconclusive = mostly about -30% to -63%
#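 GST-E1A and His-tagged CtBP (125 nM each as 5X stock) were preincubated with pin-transferred compound for 2 h at 37 °C in the dark, then glutathione donor and nickel acceptor beads were added for 1 h before AlphaScreen reading.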
# Six1-Eya2 inh: qHTS Assay for Inhibitors of the Six1/Eya2 Interaction | Homeobox protein SIX1 (Homo sapiens) + Protein phosphatase EYA2 (Homo sapiens), … | AlphaScreen GST-Six1/His-Eya2 binding, biochemical; stronger effect = lower value | activity change, % (test concentration not listed) | actives 0.56% (n = 360,000) | AID 651725, 2012; in the data active = activity change below about -65%; inconclusive = mostly about -30% to -63%
# Target sequence (O00167 whole entry, looked up): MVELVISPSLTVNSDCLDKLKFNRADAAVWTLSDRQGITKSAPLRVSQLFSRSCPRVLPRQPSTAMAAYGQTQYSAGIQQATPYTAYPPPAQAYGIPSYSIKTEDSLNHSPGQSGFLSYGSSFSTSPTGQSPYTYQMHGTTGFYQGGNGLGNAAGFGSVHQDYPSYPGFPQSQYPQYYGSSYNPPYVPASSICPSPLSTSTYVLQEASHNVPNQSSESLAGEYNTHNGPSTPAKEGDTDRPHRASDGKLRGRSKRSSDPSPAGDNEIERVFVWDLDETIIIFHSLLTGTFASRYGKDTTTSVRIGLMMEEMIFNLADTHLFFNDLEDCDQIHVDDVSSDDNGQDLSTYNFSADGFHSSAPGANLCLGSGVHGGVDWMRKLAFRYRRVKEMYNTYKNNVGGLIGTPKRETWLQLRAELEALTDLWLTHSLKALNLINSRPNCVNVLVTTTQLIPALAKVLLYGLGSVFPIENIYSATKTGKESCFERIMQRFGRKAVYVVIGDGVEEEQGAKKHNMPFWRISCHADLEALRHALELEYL
# Target sequence (Q15475 whole entry, looked up): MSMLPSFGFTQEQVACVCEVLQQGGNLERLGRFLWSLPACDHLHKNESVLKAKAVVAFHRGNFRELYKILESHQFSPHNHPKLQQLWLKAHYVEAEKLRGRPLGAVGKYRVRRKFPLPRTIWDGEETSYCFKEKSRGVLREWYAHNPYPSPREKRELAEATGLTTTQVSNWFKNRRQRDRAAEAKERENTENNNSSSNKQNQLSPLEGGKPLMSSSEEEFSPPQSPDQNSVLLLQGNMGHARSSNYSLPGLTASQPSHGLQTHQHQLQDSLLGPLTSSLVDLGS
#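 GST-Six1 + His-Eya2 (5X stock: 250/500 nM); Tris pH 8.0, 300 mM NaCl, 0.05% BSA, 0.02% Tween 20; GSH donor/Ni acceptor beads; 1 h 37 °C dark; AlphaScreen readout.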
# Eya2 inh: qHTS Assay for Inhibitors of the Phosphatase Activity of Eya2; actives 0.006% (n = 330,000); Potency, µM (titrated, usually from 76.9 µM), for inactives: top-dose activity, negative = inhibition, hits mostly inhibitors; recombinant Eya2, OMFP fluorescence dephosphorylation (OMFP is methylfluorescein phosphate); Protein phosphatase EYA2 (Homo sapiens), O00167; AID 488837, 2010; note: potency is the fitted concentration of half-maximal effect
#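 Eya2 protein (added as 0.2 uM solution) was preincubated with compound for 10 min at ambient temperature in 50 mM HEPES pH 7.5, 50 mM NaCl, 5 uM MgCl2, 0.05% BSA, 1 mM DTT. OMFP (added at 50 uM) then reacted 10 min; fluorescence read at 485/525 nm.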
# uPA generation: qHTS for Inhibitors of Cell Surface uPA Generation. Potency, µM (top dose mostly 38.3 µM), inactives show at the highest dose activity change, negative = inhibition, actives largely listed as inhibitors. actives 0.31% (n = 330,000). cell surface uPA generation assay, qHTS; active = well fitted inhibition curve with a large enough effect; inconclusive = small, poorly fitted or top-dose-only effect; inactive = no such curve, though single readings can be large or run the other way; tested in mouse RAW 264.7 cells; note: potency is the fitted concentration of half-maximal effect; nearly all actives have a fitted effect of over 55% in size
# * hit, by the source's call; ? = inconclusive; . = no result shown; ! = not active in a repeat; [ ] = dose if it differs, or a comment. Rows were chosen to be rich in hits. Some 1.2% of all compounds tested hit in one or more screens of this group. Unless noted, calls come from the whole dose curve; as a rule, active = well fitted curve in the direction sought with a large enough effect; inconclusive = small, poorly fitted or top-dose-only effect, or another doubt; inactive = no such curve, though single readings can be large; an effect the other way counts as inactive or inconclusive. Unless noted, % is set by controls: 0 for no effect and ±100 for the full control effect.
SMILES,USP2a inh,L3MBTL1 block,CtBP-E1A inh,Six1-Eya2 inh,Eya2 inh,uPA generation
C=CC(C)=C[C@@]1(C)SC(=O)C(C)=C1O,.,.,.,.,-2%,.
O=C(Cc1ccccc1)N/N=C/c1ccc(OC(=O)/C=C\c2ccco2)cc1,-1%,15%[11.4 µM],-65*,?,-7%,-12%
COc1ccc(C(c2nnnn2-c2ccc3c(c2)OCCO3)N2CCN(C/C=C/c3ccccc3)CC2)cc1 (centres undefined),.,.,?,-24,.,.
O=c1[nH][nH]cc1C=Nc1ccccc1O,0%,-28%,-83*,-77*,-9%,-7%
Cn1cccc1CN1CCC[C@]2(N[C@H](c3ccccc3)[C@@H]3C(=O)N(Cc4ccccc4)C(=O)[C@@H]32)C1=O,.,.,1,-9,.,.
C/C(=N/Nc1ccc(C(=O)O)cc1)c1ccc(O)c(O)c1O,7%,14µM*,-21,?,-4%,8%
CC(C)CCC(C(=O)O)C(C)CC(=O)NNC(=O)c1ccco1 (centres undefined),3%,28µM*!,7,5,-12%,2%
O=C(Nc1ccccc1N1CCN(c2ccccc2)CC1)c1ccccc1,3%,.,-14,-20,1%,-1%
CCN1C[C@@H]2[C@@H]3C(=O)N(C)C(=O)[C@@H]3[C@](Cc3ccccc3)(C1=O)N2C(=O)c1ccc(F)cc1,.,.,5,2,.,9%
COc1ccc(OC)c(/C(C)=N/Nc2ccc(C(=O)O)cc2)c1,4%,-16%,2,-2,-11%,4%
COc1ccc(COC(=O)C2CC(=O)N(Cc3ccc(C)cc3)C2)cc1 (centres undefined),2%,.,0,7,-4%,4%
S=c1[nH]nc(-c2ccccc2)n1/N=C/C=C/c1ccco1,2%,?,-1,-11,6%,2%
c1ccc(C2=NNC(c3ccccn3)=NN2)nc1,3%,.,-80*,-71*,6%,?
C#CCOCCOCCOCCNc1nc(N2CCN(C(=O)CCCCCCCCCCNC(=O)[C@H](CCCN=C(N)N)n3cc(C[C@@H](C)CC)nn3)CC2)nc(N2CCN(C(=O)CCCCCCCCCCNC(=O)[C@@H]([C@H](C)CC)n3cc(CCCCCN)nn3)CC2)n1,10µM*,-28%,.,.,?,.
COc1ccc(F)cc1S(=O)(=O)n1nnc2ccccc21,1%,6%,?,-68*,8%,0%
C/C(=N\NC(=O)COc1ccccc1-c1ccccc1)c1ccccn1,-1%,-2%,-25,-65*,2%,7%
COc1ccc(-c2cc(C(F)(F)F)n3nc(C(=O)O)cc3n2)cc1OC,3%,5%,?,-70*,-2%[15.4 µM],-1%
CCOC(=O)[C@H]1[C@H]2COc3ccc(Cl)cc3[C@@H]2N2C(=O)c3ccc(Cl)cc3NC(=O)[C@@]12C,1%,-3%,-12,-2,24%,7%
Cc1ccccc1NC(=O)COC(=O)COc1ccc2ccc(=O)oc2c1,.,.,28,-17,.,.
Cc1ccc(NC(=O)CN2C(=O)N/C(=C/c3cc(C)n(-c4ccc(C(=O)O)cc4)c3C)C2=O)cc1,1%,.,-7,-17,-2%,3%
O=C(O)c1cc2c(cn1)[nH]c1ccccc12,0%,.,-93*,-79*,?,4%
Cc1ccc(S(=O)(=O)N2C[C@@H]3[C@H]4CC[C@H](C4)[C@@H]3[C@@H](C)[C@@H]2c2ccn(Cc3ccccc3)c2)cc1,1%,-22%,-6,0,-18%,-25%
CC1=C(C)C(=O)N(C(C)CCc2ccccc2)C1=O (centres undefined),-4%,14%,.,3,-15%,8%
CC1=CC(=O)c2c(O)ccc(O)c2C1=O,?,0.79µM*,.,.,-5%,.
CC(C)CCNC(=O)c1cc(-c2ccco2)nc2ccccc12,3%,.,2,6,-9%,-4%
SMILES,USP2a inh,L3MBTL1 block,CtBP-E1A inh,Six1-Eya2 inh,Eya2 inh,uPA generation
COc1ccc(/C=C\c2nc(=O)c3ccccc3o2)cc1,-2%,.,-69*,15,14%,-5%
O=C(O)CCCNc1cc(N2CCC3(CC2)OCCO3)c2noc3c2c1C(=O)c1ccccc1-3,?,10µM*,.,.,?,.
COc1cccc(C(NC(C)=O)c2nc(-c3ccc4ccccc4c3)cs2)c1 (centres undefined),.,.,1,-12,.,.
N#CNC(=Nc1cccc(F)c1)SCc1ccccc1F,0%,4%,.,0,2%,13µM*
COc1ccc([N+](=O)[O-])cc1/C=N/NC(=O)CNC(=O)c1cccc(F)c1,2%,8%,-70*,?,3%,-5%
Cc1cccc(N=C2NC(=O)/C(=C/C=C/c3ccco3)S2)c1,?,?,-4,?,0%,-13%
C=CCSc1nnc(-c2cccc3ccccc23)o1,-1%,7.9µM*,.,.,-4%,7%
CCCCC(=O)NC(c1ccc(OC)cc1)c1ccc2cccnc2c1O (centres undefined),.,.,18,-7,.,.
Cc1nc(-[n+]2nc(-c3ccncc3)nn2-c2ccccc2)sc1C,.,.,-88*,-91*,.,.
O=C(O)c1cc(N/N=C/c2ccc(N3CCOCC3)s2)ccc1Cl,-3%,20µM*,-6,?,-3%,-1%
O=C(COC(=O)/C=C/c1cccc(Cl)c1)Nc1cccc(S(=O)(=O)NC2=NCCC2)c1,2%,-5%,-80*,-15,-1%,5%
CN(Cc1ccccc1)C(=O)C1CCN(S(=O)(=O)c2cccc3nsnc23)CC1,3%,.,9,-1,1%,9%

# Compound activity: PubChem BioAssay, National Center for Advancing Translational Sciences (NCATS)
